Reference: PubChem BioAssay (Tox21)
Where “and” joins values, the source holds several entries; their conditions need not be identical. Identical values can stand only once. Inconclusive results are not listed. A call without a number means that no potency is given here. Where a structure was tested more than once in an assay, its records may differ in their call. Calls of active or inactive are those of the source. Unless noted, calls come from the whole dose curve; as a rule, active = well fitted curve in the direction sought with a large enough effect in the repeat runs; inconclusive = weak or mixed curves; inactive = no such curve, though single readings can be large; an effect the other way counts as inactive or inconclusive.

Key:
[1] = A CellTox Green Cytotoxicity Assay to monitor cytotoxicity in HepG2 cells - 0 hour (AID 1224882); note: nearly all actives have a fitted effect of over 35% in size
In short: (§1)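 HepG2 cells were seeded together with the CellTox Green dye at 600 cells/well, left 5 h at 37 C/5% CO2, then given compounds in DMSO. Fluorescence from dye bound to dead-cell DNA was read repeatedly over 40 h of treatment at 37 C.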

[2] = A CellTox Green Cytotoxicity Assay to monitor cytotoxicity in HepG2 cells - 32 hour (AID 1224883); note: nearly all actives have a fitted effect of over 50% in size; note: potency is the fitted concentration of half-maximal effect
In short: as §1

[3] = A CellTox Green Cytotoxicity Assay to monitor cytotoxicity in HEK293 cells - 8 hour (AID 1224884); note: nearly all actives have a fitted effect of over 35% in size; note: potency is the fitted concentration of half-maximal effect
In short: (§2)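 HEK293 cells premixed with CellTox Green dye were seeded at 600 cells/well and left 5 h at 37 C/5% CO2 before pin transfer of 23 nL compound in DMSO. Fluorescence from dye bound to dead-cell DNA was read during 40 h treatment.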

[4] = qHTS RealTime-Glo MT Cell Viability Assay in HEK293 cells - 24 hour (AID 1224886); note: nearly all actives have a fitted effect of over 50% in size; note: potency is the fitted concentration of half-maximal effect
In short: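 Assay medium contained NanoLuc luciferase plus cell-permeant prosubstrate, added with HEK293 cells at 600 cells/well. After 5 h at 37 C/5% CO2 compounds were added; plates stayed at 37 C for 40 h with serial luminescence reads.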

[5] = qHTS RealTime-Glo MT Cell Viability Assay in HEK293 cells - 8 hour (AID 1224887); note: nearly all actives have a fitted effect of over 50% in size; note: potency is the fitted concentration of half-maximal effect
In short: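 HEK293 cells mixed with RealTime-Glo reagents (NanoLuc plus cell-permeant prosubstrate) at 600 cells/well, preincubated 5 h at 37 C/5% CO2, then given 23 nL compound in DMSO. Nonlytic luminescence from viable cells was read at 0, 8, 16, 24, 32 and 40 h.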

[6] = A CellTox Green Cytotoxicity Assay to monitor cytotoxicity in HEK293 cells - 16 hour (AID 1224888); note: nearly all actives have a fitted effect of over 35% in size; note: potency is the fitted concentration of half-maximal effect
In short: as §2

[7] = qHTS RealTime-Glo MT Cell Viability Assay in HepG2 cells - 0 hour (AID 1224889); note: nearly all actives have a fitted effect of over 50% in size
In short: (§3)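 qHTS, HepG2, 600 cells/well, RealTime-Glo (NanoLuc + prosubstrate) added with cells; 5 h preincubation; DMSO compound addition; 37 C; luminescence at 0/8/16/24/32/40 h.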

[8] = qHTS assay to identify small molecule antagonists of the estrogen receptor alpha (ER-alpha) signaling pathway using the BG1 cell line in the presence of 0.1 nM 17-beta-estradiol - cell viability counter screen (AID 1259241); note: nearly all actives have a fitted effect of over 40% in size; note: potency is the fitted concentration of half-maximal effect
In short: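 Cells were plated and left 24 hr, compounds in DMSO were pinned in, 17beta-estradiol was added to 0.1 nM final, and after 22 hr CellTiter-Fluor reagent was added for 30 min before fluorescence was read.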

[9] = qHTS assay to identify small molecule antagonists of the androgen receptor (AR) signaling pathway using the MDA cell line in the presence of 0.5 nM R1881 - cell viability counter screen (AID 1259242); note: nearly all actives have a fitted effect of over 45% in size; note: potency is the fitted concentration of half-maximal effect
In short: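 MDA-kb2 cells (human breast carcinoma, stably carrying MMTV-luciferase reporter) were exposed to compounds with 0.5 nM R1881 (final) for 16 hr at 37C, 0% CO2; viability then read as live-cell protease fluorescence (CellTiter-Fluor, 30 min) in the same wells.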

[10] = molecular target: Estrogen receptor (Homo sapiens) (UniProt P03372); test: qHTS assay to identify small molecule antagonists of the estrogen receptor alpha (ER-alpha) signaling pathway using the BG1 cell line in the presence of 0.1 nM 17-beta-estradiol (AID 1259244); note: nearly all actives have a fitted effect of over 50% in size; note: potency is the fitted concentration of half-maximal effect
Sequence of Estrogen receptor (Homo sapiens) (P03372 whole entry, looked up): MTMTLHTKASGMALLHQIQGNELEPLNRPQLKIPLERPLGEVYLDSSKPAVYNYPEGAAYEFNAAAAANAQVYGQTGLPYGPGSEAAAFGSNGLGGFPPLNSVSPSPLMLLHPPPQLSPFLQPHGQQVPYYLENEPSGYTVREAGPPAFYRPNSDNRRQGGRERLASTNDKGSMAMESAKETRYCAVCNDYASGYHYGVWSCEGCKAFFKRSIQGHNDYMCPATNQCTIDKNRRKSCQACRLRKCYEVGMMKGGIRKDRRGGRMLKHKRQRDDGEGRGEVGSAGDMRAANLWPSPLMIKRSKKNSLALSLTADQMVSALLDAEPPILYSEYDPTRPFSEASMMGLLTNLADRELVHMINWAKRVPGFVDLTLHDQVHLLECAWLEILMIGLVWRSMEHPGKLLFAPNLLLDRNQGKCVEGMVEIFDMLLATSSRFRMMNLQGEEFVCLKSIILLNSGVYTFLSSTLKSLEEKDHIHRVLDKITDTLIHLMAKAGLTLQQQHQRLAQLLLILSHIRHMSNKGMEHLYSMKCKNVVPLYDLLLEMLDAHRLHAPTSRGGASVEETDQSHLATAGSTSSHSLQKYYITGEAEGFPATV
In short: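 VM7Luc4E2 cells (endogenous full-length ER-alpha, stable 4xERE-luciferase) were grown 5 days in phenol red-free medium with charcoal-stripped FBS, then exposed 22 h at 37C to compounds plus 0.1 nM (final) 17beta-estradiol; ONE-Glo luminescence read-out.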

[11] = qHTS assay to identify small molecule antagonists of the sonic hedgehog signaling (Shh) pathway - cell viability counter screen (AID 1259367); note: nearly all actives have a fitted effect of over 55% in size; note: potency is the fitted concentration of half-maximal effect
In short: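 Cells: 3T3 Gli1-Luc, 2,000/well, 4 hr pre-incubation. Compounds in DMSO, then conditioned medium. Incubation 24 hr, 37C, 5% CO2. CellTiter-Fluor at 23 hr, 1 hr, fluorescence.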

[12] = qHTS assay to identify small molecule agonists of the sonic hedgehog signaling (Shh) pathway (AID 1259368; calls by dose curve; note: series mostly up to about 92 µM; nearly all actives have a fitted effect of over 15% in size)
In short: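 NIH/3T3-derived 3T3Gli1-Luc cells carrying a stably integrated Gli1 response element–firefly luciferase reporter were plated, left 4 hr at 37 C, then given compounds in DMSO for 24 hr. Luminescence was read 30 min after adding luciferase reagent.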

[13] = qHTS assay to identify small molecule antagonists of the sonic hedgehog signaling (Shh) pathway (AID 1259369; calls by dose curve; note: nearly all actives have a fitted effect of over 45% in size; note: potency is the fitted concentration of half-maximal effect)
In short: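 NIH/3T3-derived 3T3Gli1-Luc cells with stably integrated Gli1-Luc reporter were preincubated 4hr at 37 C, then given compounds in DMSO plus Shh conditioned medium and incubated 24hr. Firefly luciferase luminescence read after 30min reagent at room temperature.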

[14] = A CellTox Green Cytotoxicity Assay to monitor cytotoxicity in HepG2 cells - 8 hour (AID 1224890); note: nearly all actives have a fitted effect of over 45% in size; note: potency is the fitted concentration of half-maximal effect
In short: as §1

[15] = qHTS assay to identify small molecule HDAC inhibitors - cell viability counter screen (AID 1259365)
In short: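 Counter screen in wild-type HCT-116 cells: compounds dissolved in DMSO are pin-transferred onto overnight-plated cells and left 2hr at 37C. ATP-based CellTiter-Glo luminescence then measures viable cells.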

[16] = qHTS assay to identify small molecule agonists of the sonic hedgehog signaling (Shh) pathway - cell viability counter screen (AID 1259366); note: nearly all actives have a fitted effect of over 50% in size; note: potency is the fitted concentration of half-maximal effect
In short: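 Cells are plated at 2,000 per well and left 4hr at 37C, 5% CO2 before compound addition. After 23hr of treatment, CellTiter-Fluor reagent is added for 1hr at 37C and fluorescence is measured.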

[17] = qHTS assay to identify small molecule HDAC inhibitors (AID 1259364); note: top concentration of the series differs between compounds; nearly all actives have a fitted effect of over 45% in size
In short: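 Wild-type HCT-116 cells were plated overnight, exposed to compounds for 2 h at 37 °C, then given HDAC-Glo class I/II luminogenic reagent for 30 min at room temperature before luminescence was read.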

[18] = molecular target: Androgen receptor (Homo sapiens) (UniProt P10275); test: qHTS assay to identify small molecule antagonists of the androgen receptor (AR) signaling pathway using the MDA cell line in the presence of 0.5 nM R1881 (AID 1259243)
Sequence of Androgen receptor (Homo sapiens) (P10275 whole entry, looked up): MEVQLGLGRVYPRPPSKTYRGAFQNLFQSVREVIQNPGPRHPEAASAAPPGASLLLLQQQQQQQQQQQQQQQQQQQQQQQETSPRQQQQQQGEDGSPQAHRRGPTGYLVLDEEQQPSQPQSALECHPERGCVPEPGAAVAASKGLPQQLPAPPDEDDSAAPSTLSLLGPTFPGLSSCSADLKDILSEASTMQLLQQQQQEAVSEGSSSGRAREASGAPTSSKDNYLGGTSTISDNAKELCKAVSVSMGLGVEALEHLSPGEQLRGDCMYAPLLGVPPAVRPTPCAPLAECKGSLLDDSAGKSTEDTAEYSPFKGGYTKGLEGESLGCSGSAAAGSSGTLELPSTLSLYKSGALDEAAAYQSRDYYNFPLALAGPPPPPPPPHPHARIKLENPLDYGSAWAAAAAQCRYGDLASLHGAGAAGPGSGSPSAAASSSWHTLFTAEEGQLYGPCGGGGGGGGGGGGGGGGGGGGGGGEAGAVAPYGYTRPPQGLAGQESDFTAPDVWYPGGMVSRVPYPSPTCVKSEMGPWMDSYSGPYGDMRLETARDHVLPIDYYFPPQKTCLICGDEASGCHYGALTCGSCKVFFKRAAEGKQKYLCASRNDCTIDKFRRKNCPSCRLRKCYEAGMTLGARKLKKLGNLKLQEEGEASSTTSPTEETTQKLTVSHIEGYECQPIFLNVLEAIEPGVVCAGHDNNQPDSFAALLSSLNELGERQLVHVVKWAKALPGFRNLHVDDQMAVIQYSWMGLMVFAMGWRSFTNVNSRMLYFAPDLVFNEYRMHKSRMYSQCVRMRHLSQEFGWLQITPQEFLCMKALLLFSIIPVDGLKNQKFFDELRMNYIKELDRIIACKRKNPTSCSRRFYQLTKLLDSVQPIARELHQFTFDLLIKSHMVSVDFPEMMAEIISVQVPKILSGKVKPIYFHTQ
In short: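 MDA-kb2 human breast carcinoma cells carrying an MMTV-luciferase reporter (AR- and GR-responsive) were plated, rested 5 hr at 37C, dosed with compounds, then stimulated with 0.5 nM R1881 (final) for 16 hr; luminescence was read after ONE-Glo.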

[19] = qHTS assay to identify small molecule phospholipidosis (PLD) inducers (AID 1259344; active = well fitted curve in the direction sought with a large enough effect; an effect the other way counts as inactive or inconclusive)
In short: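 Phospholipidosis is scored by imaging LipidTOX-stained pits in HepG2 cells exposed to compound for 24 h at 37 C; pit counts and integrated intensities per well and per cell serve as outputs.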

[20] = qHTS RealTime-Glo MT Cell Viability Assay in HepG2 cells - 16 hour (AID 1224885); note: nearly all actives have a fitted effect of over 50% in size
In short: as §3

## CC(=O)CC(=O)Nc1ccc2[nH]c(=O)[nH]c2c1
[1]
  Potency: inactive
[2]
  Potency: inactive
[3]
  Potency: inactive
[4]
  Potency: inactive
[5]
  Potency: inactive
[6]
  Potency: inactive
[7]
  Potency: inactive
[8]
  Potency: inactive
[9]
  Potency: inactive
[10]
  Potency: inactive
[11]
  Potency: inactive
[12]
  Potency: inactive
[13]
  Potency: inactive

## Nc1cc(S(=O)(=O)O)cc2cc(S(=O)(=O)O)cc(O)c12
[1]
  Potency: inactive
[2]
  Potency: inactive
[3]
  Potency: inactive
[4]
  Potency: inactive
[14]
  Potency: inactive
[8]
  Potency: 27.3 µM (active)
[9]
  Potency: inactive
[15]
  Potency: inactive
[16]
  Potency: inactive
[12]
  Potency: inactive
[13]
  Potency: inactive

## COC(=O)[C@H]1[C@H]2C[C@@H]3c4[nH]c5cc(OC)ccc5c4CCN3C[C@H]2C[C@@H](OC(=O)c2cc(OC)c(OC)c(OC)c2)[C@@H]1OC
[1]
  Potency: inactive
[2]
  Potency: inactive
[3]
  Potency: inactive
[4]
  Potency: 4.89 µM (active) and 6.34 µM (active) and 8.49 µM (active)
[5]
  Potency: 4.89 µM (active) and 6.34 µM (active) and 9.52 µM (active)
[6]
  Potency: inactive
[7]
  Potency: inactive
[8]
  Potency: inactive
[9]
  Potency: inactive
[17]
  Potency: inactive
[15]
  Potency: inactive
[16]
  Potency: inactive
[11]
  Potency: inactive
[12]
  Potency: inactive
[13]
  Potency: 12.2 µM (active) and 15.8 µM (active) and 23.7 µM (active)

## CC(C)(C)c1ccccc1
[1]
  Potency: inactive
[2]
  Potency: inactive
[3]
  Potency: inactive
[4]
  Potency: inactive
[5]
  Potency: inactive
[6]
  Potency: inactive
[7]
  Potency: inactive
[8]
  Potency: inactive
[9]
  Potency: inactive
[17]
  Potency: inactive
[15]
  Potency: inactive
[11]
  Potency: inactive
[12]
  Potency: inactive
[13]
  Potency: inactive

## Cc1ccc(S(=O)(=O)Oc2ccc(N=Nc3ccc(-c4ccc(N=Nc5c(O)ccc6cc(S(=O)(=O)O)cc(S(=O)(=O)O)c56)c(C)c4)cc3C)cc2)cc1
[1]
  Potency: inactive
[2]
  Potency: inactive
[3]
  Potency: inactive
[5]
  Potency: inactive
[14]
  Potency: inactive
[8]
  Potency: 21.8 µM (active) and 14.1 µM (active)
[9]
  Potency: 27.4 µM (active) and 17.8 µM (active)
[18]
  Potency: 17.3 µM (active) and 20 µM (active)
[17]
  Potency: inactive
[16]
  Potency: 24.4 µM (active) and 15.9 µM (active)
[11]
  Potency: 24.4 µM (active) and 20 µM (active)
[12]
  Potency: inactive
[13]
  Potency: inactive

## CC1COc2c(N3CCN(C)CC3)c(F)cc3c(=O)c(C(=O)O)cn1c23 (configuration not stated)
[1]
  Potency: inactive
[2]
  Potency: inactive
[3]
  Potency: inactive
[6]
  Potency: inactive
[14]
  Potency: inactive
[9]
  Potency: inactive
[19]
  Potency: inactive
[17]
  Potency: inactive
[15]
  Potency: inactive
[16]
  Potency: inactive
[11]
  Potency: inactive
[12]
  Potency: inactive
[13]
  Potency: inactive

## CC(COc1ccccc1)N(CCCl)Cc1ccccc1 (configuration not stated)
[1]
  Potency: inactive
[2]
  Potency: 55.5 µM (active)
[3]
  Potency: inactive
[4]
  Potency: 49.5 µM (active) and 49 µM (active)
[5]
  Potency: inactive
[6]
  Potency: inactive
[7]
  Potency: inactive
[14]
  Potency: inactive
[8]
  Potency: inactive
[9]
  Potency: 55 µM (active) and inactive
[19]
  Potency: inactive
[15]
  Potency: inactive
[11]
  Potency: inactive
[12]
  Potency: inactive
[13]
  Potency: 43.3 µM (active) and inactive

## O=C(Cl)c1cccc(C(=O)Cl)c1
[1]
  Potency: inactive
[2]
  Potency: inactive
[3]
  Potency: inactive
[5]
  Potency: inactive
[7]
  Potency: inactive
[14]
  Potency: inactive
[8]
  Potency: inactive
[9]
  Potency: inactive
[17]
  Potency: inactive
[15]
  Potency: inactive
[16]
  Potency: inactive
[11]
  Potency: inactive
[12]
  Potency: inactive
[13]
  Potency: inactive

## CC(=O)CC(C)=O
[1]
  Potency: inactive
[2]
  Potency: inactive
[20]
  Potency: inactive
[4]
  Potency: inactive
[5]
  Potency: inactive
[6]
  Potency: inactive
[7]
  Potency: inactive
[14]
  Potency: inactive
[8]
  Potency: inactive
[9]
  Potency: inactive
[10]
  Potency: inactive
[17]
  Potency: inactive
[15]
  Potency: inactive
[16]
  Potency: inactive
[11]
  Potency: inactive
[12]
  Potency: inactive
[13]
  Potency: inactive

## Cc1occc(=O)c1OC(=O)C(C)C
[1]
  Potency: inactive
[2]
  Potency: inactive
[3]
  Potency: inactive
[4]
  Potency: inactive
[5]
  Potency: inactive
[6]
  Potency: inactive
[7]
  Potency: inactive
[14]
  Potency: inactive
[9]
  Potency: inactive
[15]
  Potency: inactive
[11]
  Potency: inactive
[12]
  Potency: inactive
[13]
  Potency: inactive

## O=c1n(CC2CO2)c(=O)n(CC2CO2)c(=O)n1CC1CO1 (configuration not stated)
[1]
  Potency: inactive
[2]
  Potency: inactive
[20]
  Potency: inactive
[4]
  Potency: inactive
[5]
  Potency: inactive
[6]
  Potency: inactive
[7]
  Potency: inactive
[14]
  Potency: inactive
[8]
  Potency: inactive
[9]
  Potency: inactive
[10]
  Potency: inactive
[19]
  Potency: inactive
[15]
  Potency: inactive
[16]
  Potency: 61.1 µM (active)
[11]
  Potency: 30.5 µM (active) and 48.6 µM (active)
[12]
  Potency: inactive
[13]
  Potency: 963 nM (active) and 3.06 µM (active)

## COc1ccc(CCN(C)CCCC(C#N)(c2ccc(OC)c(OC)c2)C(C)C)cc1OC (configuration not stated)
[1]
  Potency: inactive
[2]
  Potency: 54.8 µM (active)
[3]
  Potency: inactive
[6]
  Potency: inactive
[19]
  Potency: inactive

## NC(N)=NC(=O)Cc1c(Cl)cccc1Cl
[1]
  Potency: inactive
[2]
  Potency: inactive
[3]
  Potency: inactive
[5]
  Potency: inactive
[6]
  Potency: inactive
[14]
  Potency: inactive
[8]
  Potency: inactive
[9]
  Potency: inactive
[19]
  Potency: inactive
[17]
  Potency: inactive
[15]
  Potency: inactive
[11]
  Potency: inactive
[12]
  Potency: inactive
[13]
  Potency: inactive

## CC(C)CCCCCCc1ccc(O)cc1
[1]
  Potency: inactive
[2]
  Potency: 19.8 µM (active) and 43.6 µM (active)
[3]
  Potency: 39.6 µM (active)
[5]
  Potency: 19.8 µM (active)
[6]
  Potency: 39.6 µM (active) and 38.9 µM (active)
[14]
  Potency: 25 µM (active) and 43.6 µM (active)
[9]
  Potency: 6.98 µM (active) and inactive
[10]
  Potency: 5.54 µM (active) and inactive
[19]
  Potency: inactive
[16]
  Potency: 62.2 µM (active)
[11]
  Potency: 55.4 µM (active) and inactive
[12]
  Potency: inactive
[13]
  Potency: 24.8 µM (active) and inactive
